An excerpt weighted towards active compounds, which were near 19% of everything screened.
KB-V1 MDR tox – kills drug-selected multidrug resistant KB-V1 cells | KB-V1 MDR cells viability, CellTiter-Glo, 72 h | Potency, µM (doses to about 46.1 µM), hits mostly cytotoxic | 3.4% of 400,000 active; further: nearly all actives have a fitted effect of over 60% in size
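Cells of the MDR subline KB-V1 are plated, dosed with compound at multiple concentrations, and incubated 72 h at 37 degrees C; CellTiter-Glo is then added and luminescence read after 10 min.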
KB-3-1 tox – KB-3-1 parental cell cytotoxicity | KB-3-1 viability, CellTiter-Glo ATP luminescence, 72 h | 1.4% of 400,000 active | Potency, µM (highest dose often 46.1 µM), actives largely listed as cytotoxic | AID 1347075; further: nearly all actives have a fitted effect of over 60% in size
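Luminescent ATP read-out (CellTiter-Glo) measures survival of drug-naive KB-3-1 cells after 72 h compound exposure at 37 °C. Titration series was screened from lowest to highest concentration, with DMSO vehicle plates as background controls.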
HT1080NT lethal – kills 2HG-producing HT-1080-NT fibrosarcoma cells; HT-1080-NT fibrosarcoma viability, CellTiter-Glo ATP luminescence, 48 h; Potency, µM (doses to about 46.1 µM), for the others: top-dose activity, negative = less viability, most hits filed as cytotoxic; 1.6% of 360,000 active; AID 686970;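 further: NT is the 2HG producing partner of a matched IDH1 knockdown line; 0% = DMSO-treated cells and -100% = media-only wells without cells; nearly all actives have a fitted effect of over 55% in size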
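HT-1080-NT; 750 cells/well; 5% FBS RPMI; 48 h compound, 37 degrees C; CellTiter-Glo luminescence; curve fitting and curve-class assignment.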
TDP1 cell noCPT – qHTS for Inhibitors of human tyrosyl-DNA phosphodiesterase 1 (TDP1): qHTS in cells in absence of CPT; DT40 Tdp1-/- hTDP1 cells, no CPT, ATP luminescence, 48 h; 15% of 420,000 active; Potency, µM (doses to about 46.2 µM), for inactives: at the top dose activity change, negative = growth inhibition, actives largely listed as inhibitors; AID 686978, 2013; further: nearly all actives have a fitted effect of over 55% in size
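Chicken DT40 Tdp1-/- cells complemented with human TDP1, screened without camptothecin (DMSO vehicle only), 400 cells/well. Compounds pin-transferred, cells incubated at 37 °C for at least 48 hr. Growth read as ATP-dependent luminescence (CellTiter-Glo, 30 min at RT).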
DT40 TDP1 CPT – growth inhibition of DT40 Tdp1-/-;hTDP1 cells with camptothecin (screen for TDP1 inhibitors) | 12% of 420,000 active | chicken DT40 Tdp1-/-;hTDP1 cells + 20 nM CPT, ATP luminescence, 48 h | Potency, µM (top dose mostly 46.2 µM), for the others: top-dose activity change, negative = growth inhibition, hits mostly inhibitors; further: nearly all actives have a fitted effect of over 55% in size
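Chicken DT40 Tdp1-/- cells complemented with human TDP1, 400 cells/well, exposed to compounds plus 20 nM camptothecin for at least 48 h at 37 C; viability read as ATP content by CellTiter-Glo luminescence.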
HT1080 IDH1KD tx – toxicity to HT-1080 IDH1 knockdown cells (counter line); HT-1080 IDH1 knockdown viability, ATP luminescence, 48 h; Potency, µM (highest dose often 46.1 µM), for the others: top-dose activity, negative = toxicity, most hits filed as cytotoxic; 2% of 360,000 active; AID 686971;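 further: 0% = DMSO wells and -100% = cell-free medium wells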
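% activity derives from luminescence (CellTiter-Glo), normalised to DMSO and no-cell wells. HT-1080-IDH1KD cells, 750/well, had 48 h compound exposure at 37 °C.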
Active calls of the source: *; [ ] = dose if it differs, or a comment. The call rests on the fitted dose curve; in most records, active means well fitted curve in the direction sought with a large enough effect; inconclusive means small, poorly fitted or top-dose-only effect, or another doubt; inactive means no such curve, though single readings can be large; an effect the other way counts as inactive or inconclusive. Unless noted, on the % scale 0 is the no-effect control and ±100 the full control effect; potency means the concentration at half of the fitted maximal effect.

Cc1ccc(NC2CCCN(C(=O)c3cc(C(C)C)nn3C)C2)cc1C (configuration not stated) was read as KB-V1 MDR tox inconclusive, KB-3-1 tox inactive, HT1080NT lethal -5.6%, TDP1 cell noCPT -14.0%, DT40 TDP1 CPT -14.7% and HT1080 IDH1KD tx -8.1%.
Screening CC(=O)Nc1cc(-c2ccc(C(=O)N3CCOCC3)cc2)cn2c(-c3ccc(C(C)=O)cc3)cnc12 returned KB-V1 MDR tox inactive, KB-3-1 tox inactive, HT1080NT lethal -9.8%, TDP1 cell noCPT 11.6µM*, DT40 TDP1 CPT 25.9µM* and HT1080 IDH1KD tx 0.4%.
Cc1ccc(-n2ncc3c(N(CCO)Cc4ccccc4)ncnc32)cc1 was read as KB-V1 MDR tox inactive, KB-3-1 tox inactive, TDP1 cell noCPT 8.2µM* and DT40 TDP1 CPT 11.6µM*.
For CCN(CC)CCNC(=O)C(=O)NCC(c1cccnc1)N1CCN(c2ccccc2)CC1 (configuration not stated) the results were KB-V1 MDR tox inactive, KB-3-1 tox inactive, TDP1 cell noCPT -26.0% and DT40 TDP1 CPT -12.9%.
For CCOc1ccc(C2CC(=O)n3nc(-c4ccc(C)cc4)nc3S2)cc1OC (configuration not stated) the results were KB-V1 MDR tox inactive, KB-3-1 tox inactive, TDP1 cell noCPT -1.6% and DT40 TDP1 CPT 2.5%.
CCCC(=O)n1nc(-c2ccco2)nc1SCc1ccccc1 was read as KB-V1 MDR tox inactive, KB-3-1 tox inactive, HT1080NT lethal 0.9%, TDP1 cell noCPT inconclusive, DT40 TDP1 CPT 3.66µM* and HT1080 IDH1KD tx inconclusive.
`O=C(NC1CCCC1)C(c1ccccc1)n1c(-c2cccc3ccccc23)nc2ccccc21` (configuration not stated) gave KB-V1 MDR tox inconclusive, KB-3-1 tox inactive, HT1080NT lethal inconclusive, TDP1 cell noCPT inconclusive, DT40 TDP1 CPT inconclusive and HT1080 IDH1KD tx inconclusive.
For COc1ccc(NC(=O)c2cccc(N3C(=O)C4C5C=CC(C6CC56)C4C3=O)c2)c(OC)c1 (configuration not stated) the results were KB-V1 MDR tox inactive, KB-3-1 tox inactive, HT1080NT lethal 0.5%, TDP1 cell noCPT inconclusive, DT40 TDP1 CPT inconclusive and HT1080 IDH1KD tx -2.1%.
Screening COc1ccccc1NC(=O)CSc1oc(-c2ccco2)nc1S(=O)(=O)c1ccc(C)cc1 returned KB-V1 MDR tox inactive, KB-3-1 tox inactive, TDP1 cell noCPT inconclusive and DT40 TDP1 CPT 23.1µM*.
`Cc1ccc(SCC(=O)OCC(=O)NCCNC(=O)COC(=O)CSc2ccc(C)c(C)c2)cc1C` gave KB-V1 MDR tox inactive, KB-3-1 tox 0.0052µM*, HT1080NT lethal 2.3%, TDP1 cell noCPT -9.8%, DT40 TDP1 CPT -5.3% and HT1080 IDH1KD tx 2.6%.
Screening Oc1ccc(-c2n[nH]c(C(F)(F)F)c2-c2ccccc2)c(O)c1 returned KB-V1 MDR tox inconclusive, KB-3-1 tox inconclusive, HT1080NT lethal -20.4%, TDP1 cell noCPT 1.64µM*, DT40 TDP1 CPT 1.84µM* and HT1080 IDH1KD tx 10.3µM*.
Screening CC(C)C(NC(=O)OCc1ccccc1)C(=O)NC(Cc1c[nH]c2ccccc12)C(=O)O (configuration not stated) returned KB-V1 MDR tox inactive, KB-3-1 tox inconclusive, HT1080NT lethal 13.3%, TDP1 cell noCPT 2.0%, DT40 TDP1 CPT -11.8% and HT1080 IDH1KD tx 5.2%.
`COCCn1c(SCC(=O)Nc2nnc(C)s2)nnc1-c1cc2ccccc2cc1O` gave KB-V1 MDR tox inactive, KB-3-1 tox inactive, HT1080NT lethal 3.4%, TDP1 cell noCPT -8.3%, DT40 TDP1 CPT -20.1% and HT1080 IDH1KD tx 0.8%.
COc1ccc(C(=O)/C(C#N)=N/Nc2ccc([N+](=O)[O-])cc2)cc1 was read as KB-V1 MDR tox 8.2µM*, KB-3-1 tox 2.31µM*, HT1080NT lethal inconclusive, TDP1 cell noCPT 0.517µM*, DT40 TDP1 CPT 0.581µM* and HT1080 IDH1KD tx 5.8µM*.
Screening Cc1ccc2c(CC(=O)N3CCOc4ccc(CN5C[C@@H](C)O[C@@H](C)C5)cc4C3)cc(=O)oc2c1 returned TDP1 cell noCPT -14.5% and DT40 TDP1 CPT 21.1%[9.04 µM].
Screening O=C(NNC(=O)c1cc(-c2ccncc2)nc2ccccc12)c1ccccc1O returned KB-V1 MDR tox inactive, KB-3-1 tox inconclusive, HT1080NT lethal -11.2%, TDP1 cell noCPT inconclusive, DT40 TDP1 CPT inconclusive and HT1080 IDH1KD tx inconclusive.
`Cc1cccc2nc(-c3ccco3)c(Nc3ccccc3)n12` gave KB-V1 MDR tox inconclusive, KB-3-1 tox inconclusive, HT1080NT lethal 10.2%, TDP1 cell noCPT inconclusive, DT40 TDP1 CPT inconclusive and HT1080 IDH1KD tx 5.1%.
`Fc1cccc(CCN2CCNC[C@H]2Cc2cccc3ccccc23)c1` gave KB-V1 MDR tox inactive, KB-3-1 tox inactive, HT1080NT lethal -18.2%, TDP1 cell noCPT inconclusive, DT40 TDP1 CPT inconclusive and HT1080 IDH1KD tx 1.3%.
COc1cc(OC)cc(-c2c(Sc3ccccc3)c3cc(-c4cnc(OC)nc4)ccc3n2C)c1 was read as KB-V1 MDR tox inactive, KB-3-1 tox inactive, HT1080NT lethal 4.3%, TDP1 cell noCPT -28.5%, DT40 TDP1 CPT -13.0% and HT1080 IDH1KD tx 12.2%.
N#C/C(=N\Nc1ccc(Cl)cc1)C(=O)c1ccccc1 was read as KB-V1 MDR tox inactive, KB-3-1 tox inconclusive, HT1080NT lethal 2.59µM*, TDP1 cell noCPT 10.3µM*, DT40 TDP1 CPT 9.2µM* and HT1080 IDH1KD tx inconclusive.
`O=C1c2ccccc2C(c2nnnn2-c2ccc3c(c2)OCCO3)N1Cc1ccccc1` (configuration not stated) gave KB-V1 MDR tox inconclusive, KB-3-1 tox inactive, HT1080NT lethal 0.8%, TDP1 cell noCPT inconclusive, DT40 TDP1 CPT inconclusive and HT1080 IDH1KD tx 12.7%.
`CNc1ccc(/C=C2\C=Cc3ccccc32)cc1` gave KB-V1 MDR tox inactive, KB-3-1 tox inactive, TDP1 cell noCPT -98.6% and DT40 TDP1 CPT inconclusive.
For COC(=O)[C@@]12CCCCN1[C@H](c1ccc(-c3ccccc3)cc1)[C@@H]1C(=O)N(C)C(=O)[C@@H]12 the results were KB-V1 MDR tox inactive, KB-3-1 tox inactive, HT1080NT lethal -10.1%, TDP1 cell noCPT inconclusive, DT40 TDP1 CPT 20.6µM* and HT1080 IDH1KD tx -4.7%.
`O=C1c2oc3ccccc3c(=O)c2C(c2cccs2)N1CCCN1CCOCC1` (configuration not stated) gave KB-V1 MDR tox inactive, KB-3-1 tox inactive, HT1080NT lethal 6.0%, TDP1 cell noCPT -26.7%, DT40 TDP1 CPT 18.4µM* and HT1080 IDH1KD tx 10.7%.
For COc1ccc(C(=O)N2CCC2(C)C(=O)O)cc1C(F)(F)F (configuration not stated) the results were KB-V1 MDR tox inactive, KB-3-1 tox inactive, HT1080NT lethal inconclusive, TDP1 cell noCPT 6.0%, DT40 TDP1 CPT -2.3% and HT1080 IDH1KD tx 10.0%.
`CC(=O)c1cccc(Nc2cc(C)nc3c(C)cc(C)cc23)c1` gave KB-V1 MDR tox 16.4µM*, KB-3-1 tox inactive, HT1080NT lethal -17.8%, TDP1 cell noCPT 14.6µM*, DT40 TDP1 CPT inconclusive and HT1080 IDH1KD tx inconclusive.
